Source: PubChem (National Center for Advancing Translational Sciences (NCATS))
VACV Venus inh – inhibitors of vaccinia virus (Venus reporter); Vaccinia virus Venus reporter expression, fluorescence; 330,000 tested, 0.46% active; Potency, µM (series often up to 36.5 µM), hits mostly inhibitors; AID 720580; calls by dose curve; tested in A549 cells; also: nearly all actives have a fitted effect of over 30% in size
Marburg entry inh – inhibitors of Marburg virus binding or cell entry; Marburg virus pseudotyped entry inhibition, cell reporter; Potency, µM (highest dose often 37.8 µM), usual class: inhibitors; 300,000 tested, 1.8% active; calls by dose curve; tested in HEK293 cells
Vaccinia mCherry – vaccinia inhibition (mCherry reporter) | AID 720579 | Potency, µM (titrated, usually from 36.5 µM), actives largely listed as inhibitors | Vaccinia virus mCherry reporter infection, fluorescence | 310,000 tested, 0.63% active; calls by dose curve; tested in A549 cells; also: nearly all actives have a fitted effect of over 35% in size
LASV entry inh – blocks Lassa virus binding to or entry into cells; Potency, µM (doses to about 37.9 µM), most hits filed as inhibitors; AID 540256; 300,000 tested, 1.2% active; Lassa virus pseudotype entry inhibition, cell reporter; calls by dose curve; tested in HEK293 cells; also: nearly all actives have a fitted effect of over 50% in size
HCV inh – HCV inhibition | Huh7.5.1 HCVcc-Cre infection, luciferase reporter, 44 h | Potency, µM (series often up to 41.8 µM), hits mostly inhibitors | 340,000 tested, 3.4% active; active = well fitted inhibition curve with a large enough effect; inconclusive = small, poorly fitted or top-dose-only effect, or another doubt; inactive = no such curve, though single readings can be large or run the other way
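Infectious HCVcc-Cre (~0.5 moi) was added to cells just after compound, with cells seeded 4 h earlier at 1,000 per well. Luciferase activity after 44 h culture reported infection; substrate was incubated 15 min at room temperature before reading.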
FMDV antiviral – antivirals against foot and mouth disease virus | AID 1159524 | FMDV antiviral cell-based qHTS | 410,000 tested, 1.2% active | Potency, µM (top dose mostly 57.9 µM), usual class: inhibitors; calls by dose curve; tested in HEK293T cells; also: read-out not given here; nearly all actives have a fitted effect of over 45% in size
Each line names hits and unclear results; the compound was inactive in the other large screens. Most compounds without a hit are left out; they make up all but 5.3% or so of the library.

Cc1ccc(-n2nc(C)cc2NC(=O)COc2cc(C)cc3oc(=O)c4c(c23)CCC4)cc1	Marburg entry inh inconclusive, HCV inh 7.1µM (no result: VACV Venus inh, Vaccinia mCherry)
Cc1ccc(C(=O)NNC(=O)CCCN2C(=O)/C(=C/c3ccccc3Cl)SC2=S)cc1	Marburg entry inh 11µM, LASV entry inh inconclusive, FMDV antiviral inconclusive
CCC1C(=O)NCCN1Cc1ccc2c(c1)CN(Cc1ccc(F)c(OC)c1)CCO2 (centres undefined)	none (no result: Marburg entry inh, LASV entry inh, HCV inh)
O=C(/C(=C/c1ccc(Cl)cc1)c1nc2ccccc2[nH]1)c1ccccc1	VACV Venus inh inconclusive, Marburg entry inh inconclusive, Vaccinia mCherry inconclusive, LASV entry inh 4.1µM, HCV inh 10µM, FMDV antiviral inconclusive
COC(=O)[C@@]1(C=C2c3ccc(F)cc3[C@@H](OC)[C@@H]2C)[C@@H]2C=CC[C@@H]21	none (no result: VACV Venus inh, Vaccinia mCherry, LASV entry inh, HCV inh, FMDV antiviral)
Cc1ccc(/C=C2\SC(=S)N(CCCC(=O)NNC(=O)c3ccccc3O)C2=O)cc1	HCV inh inconclusive, FMDV antiviral 8.9µM (no result: VACV Venus inh, Marburg entry inh, Vaccinia mCherry, LASV entry inh)
C[n+]1c2cc(N)ccc2cc2ccc(N)cc21 (tested in a mixture with another compound)	VACV Venus inh inconclusive (no result: Marburg entry inh, Vaccinia mCherry, LASV entry inh, HCV inh)
O=[N+]([O-])c1cccnc1N1CCC(c2cc(-c3ccc(Cl)cc3)n[nH]2)CC1	Marburg entry inh inconclusive, LASV entry inh inconclusive, HCV inh 10µM, FMDV antiviral inconclusive
COc1ccc(-n2cc(CNC3CCN(C)CC3)c(-c3cccc(F)c3)n2)cc1	VACV Venus inh inconclusive, Marburg entry inh 3.2µM, Vaccinia mCherry inconclusive, LASV entry inh 11µM, HCV inh 11µM
O=C(N/C(=C/c1ccc(Cl)cc1)c1nc2ccccc2[nH]1)c1ccco1	VACV Venus inh inconclusive, Marburg entry inh inconclusive
CC(C)(C)c1ccc(-n2nc(C#N)c(Cl)cc2=O)cc1	VACV Venus inh 10µM, Marburg entry inh inconclusive, Vaccinia mCherry inconclusive, LASV entry inh inconclusive, HCV inh inconclusive, FMDV antiviral 13µM
O=S(=O)(c1ccc2c(c1)C(=NO)c1cc(S(=O)(=O)N3CCCCC3)ccc1-2)N1CCCCC1	VACV Venus inh 1.4µM, Marburg entry inh inconclusive, Vaccinia mCherry 1.8µM, LASV entry inh 6.3µM, HCV inh 5µM, FMDV antiviral inconclusive
Cc1cc(OC(=O)c2ccco2)c2c3c(c(=O)oc2c1)CCCC3	Marburg entry inh 11µM, LASV entry inh inconclusive, HCV inh inconclusive, FMDV antiviral inconclusive
O=C1/C(=C/c2ccccc2Cl)SC(=S)N1CCCC(=O)N(CCO)c1ccccc1	HCV inh 13µM, FMDV antiviral inconclusive (no result: VACV Venus inh, Marburg entry inh, Vaccinia mCherry, LASV entry inh)
COc1cc2nc(Cl)nc(NC3CCN(Cc4ccccc4)CC3)c2cc1OC	none (no result: Marburg entry inh, LASV entry inh, HCV inh, FMDV antiviral)
CCOC(=O)C1(CCc2ccccc2)CCN(Cc2cccc3cnccc23)CC1	Marburg entry inh inconclusive, LASV entry inh inconclusive, HCV inh 10µM, FMDV antiviral inconclusive
Cc1cc(C)c(C)c(OCC(=O)O/N=C(\N)c2ccccn2)c1	LASV entry inh inconclusive, HCV inh 10µM (no result: Vaccinia mCherry)
Cc1cc(C=C2C(=O)N(C)C(=O)N(C)C2=O)c(C)n1-c1ccccc1	none (no result: VACV Venus inh, Vaccinia mCherry)
Cc1c(C(=O)N2CCCCC2c2cccnc2)sc2ncnc(NCc3cccs3)c12 (centres undefined)	none (no result: Marburg entry inh, LASV entry inh, HCV inh)
O=C(c1ccc2c(c1)OCO2)N(Cc1cc2cc3c(cc2nc1N1CCOCC1)CCC3)CC1CCCO1 (centres undefined)	none (no result: Marburg entry inh, LASV entry inh, HCV inh)
C=CCN(c1ccccc1)S(=O)(=O)c1cccc(C(=O)Nc2ccncc2)c1	Marburg entry inh inconclusive, LASV entry inh inconclusive, HCV inh inconclusive, FMDV antiviral 22µM
COc1cccc(-c2nc(CS(=O)(=O)CC(=O)NCc3ccc(C)cc3)c(C)o2)c1	none (no result: HCV inh)
O=C(Nc1ccccn1)c1ccc(-c2ccccc2)cc1	Marburg entry inh 1.1µM, LASV entry inh inconclusive, HCV inh 10µM
N/C(=N\OC(=O)COc1ccc(Br)cc1Cl)c1ccccn1	Marburg entry inh inconclusive, LASV entry inh 2µM
CCOc1ccc(CSC2=NCCN2)cc1Cl	Marburg entry inh 15µM, LASV entry inh inconclusive, HCV inh inconclusive (no result: VACV Venus inh, Vaccinia mCherry)
Cc1ncc2c(c1CNS(=O)(=O)N(C)C)CCN(C(=O)c1[nH]c3ccc(Cl)cc3c1C)C2	none (no result: Marburg entry inh, LASV entry inh, HCV inh)
CCOC(=O)C1(CCc2ccccc2)CCN(Cc2c(O)cccc2OC)CC1	Marburg entry inh inconclusive, LASV entry inh inconclusive, HCV inh inconclusive, FMDV antiviral 32µM
Cc1ccnc(NC(=O)c2ccc(Cl)c(NC(=O)c3ccccc3C)c2)c1	HCV inh inconclusive (no result: VACV Venus inh, Marburg entry inh, Vaccinia mCherry, LASV entry inh)
COc1ccc(-n2cc(CN[C@H]3CCCCNC3=O)c(-c3cccc(F)c3)n2)cc1	HCV inh inconclusive (no result: VACV Venus inh, Marburg entry inh, Vaccinia mCherry, LASV entry inh)
Cc1cc(C)cc(NC(=O)C2CCC(CNS(=O)(=O)c3ccc4c(c3)C(C)(C)C(=O)N4C)CC2)c1 (centres undefined)	VACV Venus inh inconclusive, Vaccinia mCherry inconclusive (no result: Marburg entry inh, HCV inh)
CCN(c1ccccc1)S(=O)(=O)c1ccc(C(=O)Nc2ccncc2)cc1	Marburg entry inh inconclusive, LASV entry inh inconclusive, HCV inh inconclusive, FMDV antiviral 25µM
CCN(c1ccccc1)S(=O)(=O)c1ccc(C(=O)Nc2cccc(NC(C)=O)c2)cc1	FMDV antiviral inconclusive (no result: VACV Venus inh, Marburg entry inh, Vaccinia mCherry, LASV entry inh)
N/C(=N\OC(=O)COc1ccc(Cl)cc1Cl)c1ccccn1	none (no result: Marburg entry inh, LASV entry inh)
c1ccc(CC2CCN(C3=Nc4cccc5cccc3c45)CC2)cc1	Marburg entry inh 16µM, HCV inh 11µM, FMDV antiviral inconclusive
O=C(NC(=S)NNC(=O)c1ccc(Cl)cc1Cl)c1cccnc1	Marburg entry inh inconclusive
CCN(c1ccccc1)S(=O)(=O)c1cccc(C(=O)NCC(c2ccc(OC)cc2)N2CCCCC2)c1 (centres undefined)	none (no result: Marburg entry inh, LASV entry inh, HCV inh)
COc1ccc(-n2cc(CNC(C)c3ccncn3)c(-c3cccc(F)c3)n2)cc1 (centres undefined)	Marburg entry inh inconclusive
COC(=O)c1cc(S(=O)(=O)C(C)C)c(S(C)=O)s1 (centres undefined)	VACV Venus inh inconclusive, Marburg entry inh 11µM, Vaccinia mCherry 10µM
C[n+]1c2cc(N)ccc2cc2ccc(N)cc21	VACV Venus inh inconclusive, Vaccinia mCherry 5.6µM, HCV inh 1.4µM, FMDV antiviral inconclusive (no result: Marburg entry inh, LASV entry inh)
O=C1CCCN1c1ncc(S(=O)(=O)c2ccc([N+](=O)[O-])cc2)s1	VACV Venus inh inconclusive, Vaccinia mCherry 11µM, HCV inh inconclusive, FMDV antiviral inconclusive
CC1CCN(S(=O)(=O)c2ccc3c(c2)C(=NO)c2cc(S(=O)(=O)N4CCC(C)CC4)ccc2-3)CC1	VACV Venus inh inconclusive, Marburg entry inh inconclusive, Vaccinia mCherry 2.8µM, LASV entry inh 2.5µM, HCV inh 2µM, FMDV antiviral inconclusive
COc1ccc(-c2nnn3c2nc(NCCc2ccc(OC)c(OC)c2)c2ccccc23)cc1	FMDV antiviral inconclusive (no result: HCV inh)
COc1ccc(Nc2cc(C)c3cc(NC(=O)c4cc(OC)cc(OC)c4)ccc3n2)cc1	VACV Venus inh inconclusive (no result: Marburg entry inh, HCV inh)
CCOC(=O)C1(CCCc2ccccc2)CCN(C(=O)c2ocnc2C)CC1	LASV entry inh 2.8µM
CCOC(=O)C1(CCc2ccccc2)CCN(Cc2cccc3c2OCO3)CC1	Marburg entry inh 13µM, LASV entry inh inconclusive, HCV inh 10µM, FMDV antiviral inconclusive
Cc1ccccc1C(=O)NNC(=S)NC(=O)c1ccc(Cl)cc1Cl	VACV Venus inh inconclusive, Marburg entry inh inconclusive, HCV inh 0.56µM (no result: FMDV antiviral)
